# Screening results from PubChem BioAssay.
# Shown is part of a subset that was picked to be rich in hits.
# BoNT A protease: BoNT/A light chain protease inhibitors, primary screen, biochemical, flow cytometry, MLPCN library; 360,000 tested, 0.17% active; multiplex microsphere protease substrate cleavage; AID 588499, 2011; inhibition, % at 10 µM
# TcdB inh: TcdB glycohydrolase inhibitors, primary screen, biochemical, single point, plate reader. Toxin B (Clostridioides difficile), P18177. TcdB glycohydrolase enzymatic assay. inhibition, % at 9.99 µM. 350,000 tested, 0.24% active; in the data active = inhibition above about 10%
# BoNT F protease: BoNT/F light chain protease inhibitors, primary screen, biochemical, flow cytometry, MLPCN library; inhibition, % at 10 µM; Multiplex microsphere protease cleavage assay; 360,000 tested, 0.22% active; in the data active = inhibition above about 35%, passing the limit was not always enough; inconclusive = no clear call, values can overlap the other calls
# Bead autofluor: counter-screen for toxin protease inhibitors: compound fluorescence; compound autofluorescence counterscreen, microsphere flow cytometry; stronger effect = higher value; fluorescence intensity (no concentration beside the values); 360,000 tested, 3.1% active; AID 624483; in the data active = fluorescence intensity above about 16000; inconclusive = no clear call, values can overlap the other calls
# Anthrax LF prot: Bacillus anthracis LF protease inhibitors, primary screen, biochemical, multiplex microsphere, MLPCN library; 360,000 tested, 0.12% active; multiplex microsphere protease cleavage assay; inhibition, % at 10 µM; Lethal factor (Bacillus anthracis), P15917
# Hits are given with their value; i = inactive; ? = inconclusive; nt = no result given. Cut-off read from the data, not from the text of the source, unless noted: active = inhibition above about 30%; inconclusive = no clear call, values can overlap the other calls; inactive = below that.
SMILES,BoNT A protease,TcdB inh,BoNT F protease,Bead autofluor,Anthrax LF prot
CC(C)CNC(=O)C(=O)NCC1CCCN1S(=O)(=O)c1cccs1 (stereo unspecified),i,13,i,?,i
COC(=O)[C@H](CC(C)C)NC(=O)Nc1ccc2c(c1)OCCO2,i,i,i,22561,i
CCOc1ccc(C2C3=C(CCCC3=O)Nc3nc(C(F)(F)F)nn32)cc1OC (stereo unspecified),i,nt,i,i,i
Cc1nc(N2CCOCC2)[nH]c(=O)c1CCC(C)C,i,nt,i,16493,i
COc1ccccc1C#Cc1ccc([C@@H]2[C@@H](CO)N3CCCCN(C(=O)C4CC4)C[C@@H]23)cc1,nt,i,nt,nt,nt
O=c1c2ccccc2nc(CN2CCCCCC2)n1-c1ccc(F)cc1,i,i,i,24642,i
CC1=NN(C(=O)c2ccccc2Cl)C(O)(c2cccnc2)C1 (stereo unspecified),i,i,i,i,i
O=C1OCc2cc(NC(=O)C3CCCCC3)ccc21,?,i,i,20191,i
COC(=O)c1ccc(Cl)c(NC(=O)CN2CCN(C)CC2)c1,?,nt,i,23083,i
CN(C)S(=O)(=O)N1CCN(c2cccc(Cl)c2)CC1,?,nt,i,21047,i
COc1cc2c(cc1OC)[C@@H](Cc1ccc(OCCC#N)cc1)N(C)CC2,i,i,39.8,i,i
CCOCCCNC(=O)c1c(C)c(C(=O)OCC)n(C)c1C,?,nt,i,18479,i
Cc1cccc(N(CC(=O)NC2CCCC2)C(=O)CS(=O)CC(=O)Nc2ccc3c(c2)OCO3)c1 (stereo unspecified),?,nt,i,22772,i
COCCCNC(=O)c1ccc(S(=O)(=O)c2ccc(C)cc2)c(NC(C)=O)c1,i,i,i,i,i
Cc1ccc(S(=O)(=O)N2CCN(S(=O)(=O)c3ccc(C)cc3)C2c2ccccc2)cc1,i,nt,i,i,i
CSc1nc2ccccc2n1C(=O)Oc1ccccc1,i,nt,i,20058,i
CC(C)(C)NC(=O)CSc1nc2ccc(Nc3nc(N4CCOCC4)nc(N4CCOCC4)n3)cc2s1,i,i,i,i,i
COc1cc(S(=O)(=O)Nc2c(C)cc(C)cc2C)ccc1Cl,i,nt,i,17705,i
Cc1c(N)cccc1[N+](=O)[O-],i,i,i,i,i
CN1CCN(C2=C(Cl)C(=O)c3ccccc3C2=O)CC1,i,i,i,i,i
COc1ccc(NC(C)=O)cc1NC(=O)CSc1nnc(-c2ccc(F)cc2)n1N,i,nt,i,20810,i
CC1(C)C(C(N)=O)C(=O)NC(=O)C1C(N)=O (stereo unspecified),i,i,i,i,i
O=C(C[C@H]1CC[C@H]2[C@@H](COC[C@@H](O)CN2CC2CC2)O1)NCC1CC1,nt,i,nt,nt,nt
Cc1ccc(S(=O)(=O)N(C)C[C@H]2Oc3ccc(NC(=O)Cc4cn(C)c5ccccc45)cc3CC(=O)N([C@H](C)CO)C[C@H]2C)cc1,nt,i,nt,nt,nt
COc1ccc(OCc2n[nH]c(=S)o2)cc1,i,nt,i,i,i
SMILES,BoNT A protease,TcdB inh,BoNT F protease,Bead autofluor,Anthrax LF prot
C[C@H]1CN([C@@H](C)CO)C(=O)Cc2cc(NC(=O)Nc3ccc4c(c3)OCO4)ccc2O[C@@H]1CN(C)C,nt,i,nt,nt,nt
CC(C)NC(=O)Nc1ccc2c(c1)C(=O)N([C@H](C)CO)C[C@H](C)[C@@H](CN(C)C(=O)Nc1ccc3c(c1)OCO3)OCCCC[C@H](C)O2,nt,i,nt,nt,nt
CCNC(=O)C[C@H]1CC[C@H]2[C@H](COc3ccc(NC(C)=O)cc3C(=O)N2C)O1,nt,11,nt,nt,nt
CC(=O)Nc1cccc(NC(=O)C2C3C=CC(C3)C2C(=O)O)c1 (stereo unspecified),i,i,i,i,i
CC(C)C(=O)Nc1ccc(NC(=S)NC(=O)c2ccc([N+](=O)[O-])cc2)cc1,i,nt,i,23025,i
COc1ccc(N2CCN(c3oc(-c4ccccc4OC)nc3C#N)CC2)cc1,i,i,i,21565,i
O=c1oc2ccccc2nc1/C=C(\O)c1ccccc1,i,i,i,i,i
CC12C=CC3(CN(Cc4ccccc4)C(=O)C3C1C(=O)NC1CC1)O2 (stereo unspecified),i,nt,i,22134,i
CCCCOC(=O)c1cccc(NC(=O)CCC(=O)O)c1,?,nt,i,20646,i
O=C1CCC(C(=O)OCC(=O)N2N=C3/C(=C\c4ccccc4)CCCC3C2c2ccccc2)N1 (stereo unspecified),i,i,i,i,i
